“And” between values parts separate entries of the source, which are not always exact repeats. Equal values may be shown once. This is part of a sample that, as a whole, favours compounds with a hit. Of some 83,000 tested, about 20% had one in any assay.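 Activity criterion: percent growth below 10, measured after cells in 96-well plates were exposed to a single compound concentration for 48 hours.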 A number with no mark means an inactive call. The source made the active and inactive calls.
Columns and labels:
Assay in all cases: NCI-60 one-dose screen, 48 h (100 = growth as untreated, 0 = no growth, -100 = all killed)
T-47D breast = settings: 10 µM unless noted
BT-549 breast = settings: 10 µM unless noted
SW-620 colon = settings: 10 µM unless noted
MCF7 breast = settings: 10 µM
HCT-116 colon = settings: 10 µM unless noted
HCC-2998 colon = settings: 10 µM unless noted
KM12 colon = settings: 10 µM unless noted
MDA-MB-435 melanoma = settings: 10 µM unless noted

| Structure (SMILES) | growth (T-47D breast) | growth (BT-549 breast) [%] | growth (SW-620 colon) | growth (MCF7 breast) | growth (HCT-116 colon) | growth (HCC-2998 colon) | growth (KM12 colon) | growth (MDA-MB-435 melanoma) [%] |
| --- | --- | --- | --- | --- | --- | --- | --- | --- |
| COc1ccccc1OC(=O)Oc1ccccc1OC | 123% and 100% | 97 | 94.6% and 92.8% | 96.1% and 88.8% | 99.9% and 101% | 102% and 94.6% | 107% and 98% | – |
| O=C(Nc1ccccc1)c1cc(Cl)ccc1O | 23.4% | 57.5 | 63.3% | 81.9% | 51% | 89.1% | 47% | – |
| CN(C)c1ccc(N=Nc2cccc3ccccc23)cc1 | 22.2% | 76.8 | 98.6% | 14.2% | 75.2% | 69.2% | 94.2% | – |
| O=C1NC(=O)/C(=C/C=C/c2ccccc2)S1 | 60.7% | – | 61.4% | 19.1% | 31.7% | 13.2% | – | 49.6 |
| CN1c2ccccc2C(C)(C)C12C=Cc1cc(O)ccc1O2 (centres undefined) | 40.2% | 33.2 | 46.9% | 5.47% (active) | 67.9% | 83.2% | 18.7% | – |
| CNc1ccc2c(c1)c1ccccc1n2C | 91.3% | 106 | – | 97.5% | 107% | 99.4% | – | – |
| O=C(/C=C/C=C/c1ccccc1)c1ccco1 | 67.5% | 113 | – | 26.1% | 36.3% | 114% | 86.8% | – |
| CCOC(=O)/C=C/c1ccc([N+](=O)[O-])o1 | – | 62.7 | 8.72% (active) | 25.5% | -54.3% (active) | 95.7% | 87.4% | 44 |
| CN(C)c1ccc(/C=N/N=C(\C#N)[S][Sn]([Cl])([c]2ccccc2)[c]2ccccc2)cc1 | -65.8% (active) | 57.5 | -52.2% (active) | -81.9% (active) | -59.4% (active) | 63.5% | 63.3% | – |

Source: PubChem BioAssay (NCI)
